Screening data as filed in PubChem BioAssay.
In the library only some 1.2% were active in any assay of this set; here they are far more common.
Eya2 inh: qHTS Assay for Inhibitors of the Phosphatase Activity of Eya2; Protein phosphatase EYA2 (Homo sapiens), O00167; recombinant Eya2, OMFP fluorescence dephosphorylation (OMFP is methylfluorescein phosphate); Potency, µM (series often up to 76.9 µM), most hits filed as inhibitors; actives 0.006% (n = 330,000)
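Eya2 protein (added as 0.2 uM solution) was preincubated with compound for 10 min at ambient temperature in 50 mM HEPES pH 7.5, 50 mM NaCl, 5 uM MgCl2, 0.05% BSA, 1 mM DTT. OMFP (added at 50 uM) then reacted 10 min; fluorescence read at 485/525 nm.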
uPA surface inh: qHTS for Inhibitors of Cell Surface uPA Generation; cell surface uPA generation assay, qHTS; Potency, µM (highest dose often 38.3 µM), hits mostly inhibitors; actives 0.31% (n = 330,000); active = well fitted inhibition curve with a large enough effect; inconclusive = small, poorly fitted or top-dose-only effect; inactive = no such curve, though single readings can be large or run the other way; tested in mouse RAW 264.7 cells; note: nearly all actives have a fitted effect of over 55% in size
CtBP-E1A inh: qHTS Assay for Inhibitors of the CtBP/E1A Interaction | activity change, % (test concentration not listed) | AlphaScreen GST-E1A/His-CtBP binding, 1536-well; active compounds read low | CtBP / adenovirus E1A interaction (AlphaScreen) | actives 0.49% (n = 340,000) | AID 651724, 2012; in the data active = activity change below about -65%; inconclusive = mostly about -30% to -63%
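In 5 uL wells, 23 nL compound meets equimolar GST-E1A and His-CtBP (5X stock 125 nM each) for 2 h, 37 °C. Beads (5X, 50 ug/mL) then 1 h, 37 °C, dark.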
L3MBTL1 block: qHTS Assay for the Inhibitors of L3MBTL1; Lethal(3)malignant brain tumor-like protein 1 (Homo sapiens), Q9Y468; AlphaScreen L3MBTL1–H3K9me1 peptide binding; Potency, µM (series often up to 57.1 µM), actives largely listed as inhibitors; actives 0.66% (n = 230,000); note: nearly all actives have a fitted effect of over 60% in size
Target sequence (Q9Y468 whole entry, looked up): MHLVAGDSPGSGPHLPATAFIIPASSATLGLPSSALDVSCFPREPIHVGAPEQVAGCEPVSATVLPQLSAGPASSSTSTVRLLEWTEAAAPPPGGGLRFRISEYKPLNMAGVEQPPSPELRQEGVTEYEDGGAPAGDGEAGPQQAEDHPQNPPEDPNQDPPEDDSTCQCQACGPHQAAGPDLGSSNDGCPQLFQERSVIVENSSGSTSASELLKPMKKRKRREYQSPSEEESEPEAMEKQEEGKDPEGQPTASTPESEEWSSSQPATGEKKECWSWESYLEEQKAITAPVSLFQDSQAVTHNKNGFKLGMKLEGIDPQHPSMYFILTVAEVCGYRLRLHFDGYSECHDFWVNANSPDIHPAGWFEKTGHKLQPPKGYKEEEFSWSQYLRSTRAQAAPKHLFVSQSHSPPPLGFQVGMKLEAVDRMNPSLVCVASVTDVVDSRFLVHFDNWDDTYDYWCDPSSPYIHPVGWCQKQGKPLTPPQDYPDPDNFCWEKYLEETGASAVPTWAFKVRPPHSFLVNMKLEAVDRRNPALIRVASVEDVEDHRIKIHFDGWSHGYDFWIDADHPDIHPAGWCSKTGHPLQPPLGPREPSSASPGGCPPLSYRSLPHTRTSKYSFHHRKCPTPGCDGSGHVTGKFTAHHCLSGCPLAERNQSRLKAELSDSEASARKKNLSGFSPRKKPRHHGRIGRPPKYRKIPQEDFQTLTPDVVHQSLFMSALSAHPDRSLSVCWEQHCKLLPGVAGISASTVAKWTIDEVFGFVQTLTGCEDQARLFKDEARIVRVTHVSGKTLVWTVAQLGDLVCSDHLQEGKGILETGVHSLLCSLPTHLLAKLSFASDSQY
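Read-out is AlphaScreen signal from streptavidin donor and nickel chelate acceptor beads (10 ug/mL final each) bridging L3MBTL1 (50 nM) and biotinylated K9-monomethylated H3(1-15) peptide (75 nM), after 30 min compound exposure at room temperature.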
USP2a block: qHTS Assay for Inhibitors of Ubiquitin-specific Protease USP2a Using CHOP2 as the Reporter | Potency, µM (highest dose often 38.3 µM), most hits filed as inhibitors | AID 463254, 2010 | Ubiquitin carboxyl-terminal hydrolase 2 (Homo sapiens), O75604 | actives 0.01% (n = 330,000) | USP2 core, Ub-CHOP2 coupled fluorogenic reporter, 485/531
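USP2 core (10nM final) preincubated 30min RT with compound in 20mM Tris-HCl pH 8.0, 2mM CaCl2, 2mM beta-mercaptoethanol, 0.05% CHAPS; 25nM Ub-CHOP2 plus 25nM reporter substrate added, fluorescence (Ex485/Em531) read after 60min.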
Six1-Eya2 blk: qHTS Assay for Inhibitors of the Six1/Eya2 Interaction. Homeobox protein SIX1 (Homo sapiens) + Protein phosphatase EYA2 (Homo sapiens), …. AlphaScreen GST-Six1/His-Eya2 binding, biochemical; active compounds read low. activity change, % (test concentration not listed). actives 0.56% (n = 360,000). AID 651725, 2012; in the data active = activity change below about -65%; inconclusive = mostly about -30% to -63%
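GST-Six1 + His-Eya2 (5X stock: 250/500 nM); Tris pH 8.0, 300 mM NaCl, 0.05% BSA, 0.02% Tween 20; GSH donor/Ni acceptor beads; 1 h 37 °C dark; AlphaScreen readout.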
Hits are given with their value; - = inactive; ? = inconclusive; . = no result given; ! = a repeat was not active. Unless noted, calls come from the whole dose curve; as a rule, active = well fitted curve in the direction sought with a large enough effect; inconclusive = small, poorly fitted or top-dose-only effect, or another doubt; inactive = no such curve, though single readings can be large; an effect the other way counts as inactive or inconclusive.

SMILES	Eya2 inh	uPA surface inh	CtBP-E1A inh	L3MBTL1 block	USP2a block	Six1-Eya2 blk
CN(C)c1ccc(N=Nc2nccs2)cc1	.	.	?	.	.	-83
CCOC(=O)c1ccccc1NC(=O)COC(=O)C(CC)Oc1ccccc1 (centres undefined)	.	.	-	.	.	-
O=C1CC(c2ccc3c(c2)OCCO3)Oc2ccc([N+](=O)[O-])cc21 (centres undefined)	-	10µM	.	.	-	-
Cc1cccc(NC(=O)CNC(=O)Cn2ncc(Cl)c(Cl)c2=O)c1C	-	-	-	31.6µM	-	-
O=c1oc(-c2ccccc2)nc2sc3c(c12)CCC3	-	-	.	13µM	-	-
O=C(Oc1ccc(C(=S)N2CCCCC2)cc1)c1ccccc1	-	-	-	-	-	-
O=C(c1c[nH]c2ccccc12)C(Cl)c1ccccc1 (centres undefined)	-	6.3µM	.	.	-	-
COc1ccc(/C=C/C(=O)c2ccc([N+](=O)[O-])o2)cc1OC	-	2.5µM	-	-	-	-
O=C(N/N=C/c1ccc([N+](=O)[O-])o1)c1ccc(O)cc1	-	7.1µM	?	-	-	-
Cc1nccn1CC(=O)N/N=C/c1c[nH]c2ccccc12	-	-	-	.	-	-
CCCCc1c(Cc2ccccc2)ncn1CCc1ccccc1OC	.	.	-	.	.	-
NC(=S)N/N=C/c1cccc(O)c1O	-	-	-93	28µM	-	-80
Cc1cc2sc3ccc(C#CC4(O)CCCCC4)cc3c(=O)c2cc1C	.	10µM	-	.	.	-
CCCCn1c(SCC(=O)NC(=O)Cc2ccccc2)nc2ccccc2c1=O	-	-	-	-	-	-
O=C(N/N=C/c1cccs1)c1cccc2cc[nH]c12	25µM	.	-	-	-	-
Cc1ccc(/C=C2/C(=O)c3ccc(C(=O)O)cc3C2=O)o1	-	.	-	1.6µM	-	?
COc1cc(OC)cc(C(=O)NNC(=O)c2ccc3ccccc3n2)c1	-	?	-	-	-	-
CC1C/C(=C\c2ccccc2[N+](=O)[O-])c2nc3ccccc3c(C(=O)O)c2C1 (centres undefined)	-	-	-	.	-	-
CC(C)c1nc(SCC(=O)Nc2cccc3ccccc23)n[nH]1	-	-	-	-	-	-
Cn1c(N)c(C(=O)COC(=O)/C=C/c2cccc(Cl)c2)c(=O)n(C)c1=O	-	-	-	-	-	-
COc1cc(/C=C2\Oc3cc(O)ccc3C2=O)ccc1O	-	6.3µM	-	.	?	-
N#C/C(=C/c1ccc(N2CCCCCC2)o1)c1cccc(F)c1	-	.	-	.	-	-
COCc1ccc(O)c2ncccc12	-	-	-95.0	.	-	-91.2
CCC(C)N(C(=O)c1csnn1)C(C(=O)NCc1ccc(F)cc1)c1ccccc1 (centres undefined)	-	-	-	.	-	-
N#C/C(=C\c1ccc(OCc2ccccc2)cc1)C(N)=O	-	-	-	.	-	-
SMILES	Eya2 inh	uPA surface inh	CtBP-E1A inh	L3MBTL1 block	USP2a block	Six1-Eya2 blk
CC(=O)c1ccc(NC2=C(N3CCOCC3)C(=O)c3ccccc3C2=O)cc1	-	-	-	?	-	?
COc1cc2c(cc1OC)C(C)N(C(=O)c1c(-c3ccccc3)noc1C)CC2 (centres undefined)	-	6.3µM	.	-	-	-
Cc1cc(C)[n+](C)n1CC(O)Cn1c2ccccc2c2ccccc21 (centres undefined)	-	-	.	-	-	-
COc1cc([N+](=O)[O-])cc(/C=N/NC(=O)Cn2nccc2C)c1O	-	-	-94	.	-	-88
CCOC(=O)c1ccc(NC(=S)N(CCCN2CCN(CC)CC2)Cc2ccco2)cc1	-	-	-	-	-	-
O=[N+]([O-])c1ccc(/C=N/Nc2nc(N3CCCC3)nc(N3CCCC3)n2)o1	-	-	-	.	-	-
COc1cc([N+](=O)[O-])cc(/C=N/NC(=O)CSc2nnc(-c3ccccc3)n2C)c1O	-	-	-	.	-	-
O=C(Oc1ccc(C(=S)N2CCOCC2)cc1)c1cccc(Cl)c1	-	-	-	-	-	-80.0
O=C(N/N=C/c1cccc2ccccc12)c1ccncc1	-	-	.	-	-	-
CCCc1cc(=O)oc2c3c(c4c(c12)OC(C)(C)C=C4)OC(C)C(C)C3O (centres undefined)	-	1.4µM	-	-	-	-
Cc1ccc(S(=O)(=O)CCc2nnc(NC(=O)c3ccccn3)s2)cc1	-	-	-92	?	-	-90
O=C(COC(=O)/C=C/c1cccs1)NC(c1ccccc1)c1ccccc1	-	-	-	-	-	-
Cc1c(Cl)cccc1NC(=S)N(CCN(C)C)C(C)c1ccccn1 (centres undefined)	-	-	?	.	-	?
O=C(O)c1cccc2cccc(-c3c4ccc(=O)c(O)c-4oc4c(O)c(O)ccc34)c12	.	-	-	.	.	-76
CC(Oc1cccc(Br)c1)C(=O)NNC(=O)c1ccccn1 (centres undefined)	-	?	?	-	-	?
COc1ccc([C@H]2CC(=O)C=C(c3cc(Br)ccc3OC)C2)cc1	-	?	-	-	-	-
COc1cc(O)c(C(CCN2CCN(c3ccccc3)CC2)c2ccc(N(C)C)cc2)c(OC)c1 (centres undefined)	-	-	-70.0	.	-	-78.0
O=C(c1ccco1)N(c1ccccn1)c1ccccn1	-	-	-	.	-	-
CSC1=NSC2=NC(=O)/C(=C/c3coc4ccccc4c3=O)C(=N)N12	?	-	-	-	?	-
C[C@]12c3[nH]c4ccccc4c3CCN1C(=O)C(CC(=O)NCc1ccco1)C[C@@H]2C(=O)N1CCCCC1 (some centres undefined)	-	6.31µM	-	-	-	-
COc1cc(/C=C2\SC(=Nc3ccc(O)cc3)NC2=O)cc(OC)c1O	?	-	-65	.	-	?
CCc1ccc(NC(=S)N(CCN(C)C)C(C)c2ccncc2)cc1 (centres undefined)	-	-	-	.	-	-
O=[N+]([O-])c1cc(F)cc(F)c1Nc1ccc(F)cc1	.	-	-66.7	.	.	?
COc1cc2c(C#N)c(N3CCCC3)nc(N)c2c(N)n1	-	-	-73!	?	-	-
O=[N+]([O-])c1ccc(C=Nc2cccc3ccccc23)s1	-	-	-70	?	-	?
C[C@@H]1CC[C@@]2(O[C@@H](CCO)C[C@@H](O)[C@@H]2O)O1	.	-	-	.	.	-
COc1cc(/C=N/NC(=S)Nc2cccc(C(=O)O)c2)ccc1O	-	-	-	-	-	-
COc1ccc(NC(=O)COc2cccc3c2CCN(Cc2cccnc2)C3=O)cc1	-	-	-	.	-	-
